Laboratory results as given in PubChem BioAssay AID1220 (Sanford-Burnham Center for Chemical Genomics, 2008).
The campaign covered roughly 190,000 compounds. About 1,300 (0.68%) were called active. Rule as the data show it: active = inhibition above about 50%; inactive = the rest. What follows is part of a selection rich in actives, with near analogues and random picks from the rest.

The compounds below were run against Mannose-6-phosphate isomerase (Homo sapiens) (UniProt P34949) (assay: human PMI inhibitors, high substrate, primary screen, biochemical, fluorescence intensity, high mannose 6-phosphate (AID 1220)). Conditions: recombinant PMI enzyme, coupled fluorescence intensity; at 20 µM; active compounds read high.
Chain of Mannose-6-phosphate isomerase (Homo sapiens) (P34949 whole entry, looked up): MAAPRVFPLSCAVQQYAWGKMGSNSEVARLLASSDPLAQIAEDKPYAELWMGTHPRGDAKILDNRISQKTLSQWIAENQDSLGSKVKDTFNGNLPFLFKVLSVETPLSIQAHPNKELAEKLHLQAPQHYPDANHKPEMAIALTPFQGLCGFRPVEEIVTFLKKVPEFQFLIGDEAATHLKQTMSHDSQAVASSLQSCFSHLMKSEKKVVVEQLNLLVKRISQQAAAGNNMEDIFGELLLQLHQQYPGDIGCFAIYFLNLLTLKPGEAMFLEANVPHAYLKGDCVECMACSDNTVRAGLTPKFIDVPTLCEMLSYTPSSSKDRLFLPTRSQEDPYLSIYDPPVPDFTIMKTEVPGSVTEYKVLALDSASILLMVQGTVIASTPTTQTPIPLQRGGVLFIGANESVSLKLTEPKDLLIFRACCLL
`CC1SCCN1S(=O)(=O)c1ccc2ccccc2c1` (configuration not stated) was tested, and the inhibition was 7.8% (inactive). `CCCCn1c(NC(=O)c2ccccc2)c(C#N)c2nc3ccccc3nc21` was tested, and the inhibition was 54.7% (active). For `CCOC(=O)c1ccc(Cn2cnc3ccccc3c2=O)cc1`, the inhibition was 11.7% (inactive). `Cc1cc(NC(=O)COC(=O)CCCOc2ccc(Cl)cc2C)no1` was tested, and the inhibition was 4.5% (inactive). With `CCOC(=O)C(NC(=O)NC1CCCCC1)(c1ccccc1)C(F)(F)F` (configuration not stated) the inhibition was -5.1% (inactive). For `COc1cccc(NC(=O)c2ccc(-c3ccccc3[N+](=O)[O-])o2)c1`, the inhibition was -0.2% (inactive). For `CC(C)(C)C1CCc2c(sc(NC(=O)CSc3nnc(-c4ccccc4)o3)c2C#N)C1` (configuration not stated), the inhibition was 15.1% (inactive). For `CCOC(=O)c1c(C)oc2c1c1c(c3ccccc32)OCN(Cc2cccnc2)C1`, the inhibition was 67.3% (active). For `CCCn1c(/N=C/c2cc(OC)ccc2O)nc2ccccc21`, the inhibition was 13.5% (inactive). For `COc1ccc2cc(/C=N/NC(=O)CN(c3ccccc3)S(=O)(=O)c3ccccc3)c(Cl)nc2c1`, the inhibition was 5.6% (inactive). With `CC(C)CC(C(=O)NC1CCCC1)N(Cc1ccc2c(c1)OCO2)C(=O)c1snc(C(N)=O)c1N` (configuration not stated) the inhibition was 3.1% (inactive). For `Cc1c(O)ccc(NS(=O)(=O)c2ccccc2)c1C`, the inhibition was 5% (inactive). In the case of `CCc1nnc(NC(=O)CN2C(=O)c3ccccc3C2=O)s1`, the inhibition is reported as -2.7% (inactive). `C=CCNC(=S)N1CCC(C(=O)c2ccc3c(c2)OCCO3)CC1` was tested, and the inhibition was 12.3% (inactive). With `Cc1ccc(OCC(O)CN2C(=O)NC(C)(C)C2=O)cc1` (configuration not stated) the inhibition was 5.5% (inactive). For `CCOC(=O)c1ccc(NC2=CC(=O)C(=O)c3ccccc32)cc1`, the inhibition was 57.3% (active). `CCOc1cc(NC(=S)NCC2CCCO2)c(OCC)cc1NC(=O)c1cccc(C)c1` (configuration not stated) was tested, and the inhibition was 17% (inactive). In the case of `Cc1c(Br)c(=O)oc2c(Br)c(O)ccc12`, the inhibition is reported as -8.7% (inactive). For `COc1ccc(S(=O)(=O)NNC(=O)C2CC(c3cccnc3)=NO2)cc1` (configuration not stated), the inhibition was -11% (inactive). `Oc1ccccc1CNc1cccc2cccnc12` was tested, and the inhibition was 45.3% (inactive). `Cc1ccc(-c2nc(SCC(=O)Nc3cc(S(=O)(=O)N4CCCCC4)ccc3Cl)n[nH]2)cc1` was tested, and the inhibition was 10.9% (inactive). In the case of `O=C(NC(=S)Nc1ccccc1N1CCOCC1)c1sc2ccccc2c1Cl`, the inhibition is reported as 7.5% (inactive). `Cc1nc(-c2ccncc2)sc1C(=O)Nc1ccc(Cl)cc1` was tested, and the inhibition was 6.1% (inactive). `O=C(Nc1nccs1)c1ccc(CSc2nnnn2-c2ccccc2)cc1` was tested, and the inhibition was -6.7% (inactive). In the case of `CCN(CC)c1ccc(/C=N/Nc2cccc(C)c2)c(O)c1`, the inhibition is reported as -62.5% (inactive). In the case of `Cc1ccc(S(=O)(=O)O/N=C2\CCCc3ccccc32)cc1`, the inhibition is reported as -0.1% (inactive). For `CCC(=O)N(C1=C(NC)C(=O)c2ccccc2C1=O)C(C)C`, the inhibition was 62.3% (active).
